# Screening data as filed in PubChem.
# FBPA Giardia inh = qHTS Assay for Inhibitors of Fructose-1,6-bisphosphate Aldolase from Giardia Lamblia; A8B2U2; purified Giardia FBPA; Potency, µM (titrated, usually from 59.6 µM), actives largely listed as inhibitors; 0.71% of 290,000 active; AID 2451, 2010; further: nearly all actives have a fitted effect of over 55% in size
# Target sequence (A8B2U2 whole entry, looked up): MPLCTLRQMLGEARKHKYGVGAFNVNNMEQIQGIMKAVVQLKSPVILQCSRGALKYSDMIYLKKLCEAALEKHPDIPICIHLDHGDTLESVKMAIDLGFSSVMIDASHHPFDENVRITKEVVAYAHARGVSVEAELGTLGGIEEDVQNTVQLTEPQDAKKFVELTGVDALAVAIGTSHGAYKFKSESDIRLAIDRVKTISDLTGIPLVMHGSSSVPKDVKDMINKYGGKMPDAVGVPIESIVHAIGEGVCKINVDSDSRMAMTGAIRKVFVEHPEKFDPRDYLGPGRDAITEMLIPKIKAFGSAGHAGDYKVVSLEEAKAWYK
#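 Giardia FBPA (40 nM reagent) was preincubated 10 min at RT with compound (up to 57.5 uM final), then substrate plus GAPDH/TPI/NAD/arsenate coupling system with diaphorase/resazurin was added; resorufin fluorescence (525/598 nm) was read after 20 min.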
# CHX counter = Cycloheximide Counterscreen for Small Molecule Inhibitors of Shiga Toxin; cell reporter, cycloheximide protein synthesis inhibition counterscreen; max response, %; 12% of 300,000 active; AID 2314, 2010; in the data active means max response mostly above about 13%, no sharp cut-off; inactive means mostly below about 14%; further: read at 38.3 µM for the half of the compounds with a filed dose
# Pf growth 96h = Primary qHTS for delayed death inhibitors of the malarial parasite plastid, 96 hour incubation; P. falciparum luciferase reporter growth, 96 h; Potency, µM (titrated, usually from 28.7 µM), hits mostly inhibitors; 6.9% of 320,000 active
#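 Compounds incubated with erythrocytes infected by luciferase-expressing P. falciparum (2% hematocrit, 0.05% parasitemia final) for 96 hours, 37 C in 5% CO2. Growth inhibition scored as decreased luciferase luminescence.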
# Pf growth 48h = Primary qHTS for delayed death inhibitors of the malarial parasite plastid, 48 hour incubation. Potency, µM (top dose mostly 28.7 µM), hits mostly inhibitors. 5.9% of 310,000 active. P. falciparum luciferase growth in erythrocytes, 48 h. AID 504832, 2011
#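 Luciferase-expressing parasites in RBCs, 2% Hct / 0.1% parasitemia final; RPMI 1640 + 0.5% Albumax; 37 C, 5% CO2, one generation; luminescence read-out, lower signal = inhibition.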
# Shiga toxin inh = A qHTS for Small Molecule Inhibitors of Shiga Toxin | Vero cells, Shiga toxin protein synthesis inhibition reporter | inhibition, % at 38.7 µM | 9.2% of 290,000 active | AID 2315, 2010; in the data active means inhibition mostly above about 28%, no sharp cut-off; inactive means mostly below about 43%
# NS1 function inh = qHTS Assay for Inhibitors of Influenza NS1 Protein Function; Potency, µM (top dose mostly 46.1 µM); 0.4% of 270,000 active; calls by dose curve; further: actives are rising curves; nearly all actives have a fitted effect of over 50% in size
#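 A cell-based growth assay was used: compounds that relieve NS1-induced slow growth of budding yeast raise OD600. Assay medium was yeast nitrogen base with ammonium sulphate and -URA supplement, pH 6.0, with 2% galactose.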
# NS1 inh valid = Assay for Inhibitors of Influenza NS1 Protein Function: Hit Validation | activity change, negative = inhibition, % at 32.9 µM | influenza NS1 function cell assay, 15-point titration | 1,400 tested, under 10 active | shares compounds with NS1 function inh; calls by dose curve
# PR8 titer = Assay for Inhibitors of Influenza NS1 Protein Function: Influenza virus replication assay in MDCK cells infected with virus A/PR/8/34; shares compounds with NS1 function inh; MDCK infected influenza A/PR/8/34, virus titer TCID50; stronger effect = lower value; virus titer (log TCID50), log10 TCID50 at 5 µM; 30% of 95 active; AID 504647, 2011; call rule not given here
# A number is an active result; i = inactive; ? = inconclusive; nt = no result shown; + = active, no number; ! = repeats disagree; [ ] = another dose, or the depositor's remark. Shown are actives, neighbours in structure and some others; about 21% of the full set was active somewhere. Unless noted, the call rests on the fitted dose curve; in most records, active means well fitted curve in the direction sought with a large enough effect; inconclusive means small, poorly fitted or top-dose-only effect, or another doubt; inactive means no such curve, though single readings can be large; an effect the other way counts as inactive or inconclusive.
SMILES,FBPA Giardia inh,CHX counter,Pf growth 96h,Pf growth 48h,Shiga toxin inh,NS1 function inh,NS1 inh valid,others
CC(=O)N(O)C/C=C/c1cccc(Oc2ccccc2)c1,i,i,nt,nt,i,nt,nt,
CC1(c2ccc(OCC#N)cc2)C=C(c2ccc(OCC#N)cc2)n2nc(C(F)(F)F)nc2N1 (stereo unspecified),i,i,7.4µM,9.3µM,i,10µM,?,
COc1ccccc1/C=C(\NC(=O)c1ccc(OC)c(OC)c1)C(=O)Nc1ccc([N+](=O)[O-])cc1,i,i,?,i,i,12.6µM,i,
CC(C)CC1NC(=O)N(Cc2nc3ccccc3s2)C1=O (stereo unspecified),i,i,i,i,i,i,nt,
COc1cccc(-c2cncnc2NC2CCNCC2)c1,i,nt,nt,nt,nt,nt,nt,
Cc1cccc(-c2cccc(-c3cc(=O)oc4cc5c(cc34)OCO5)c2)c1,i,i,nt,nt,i,nt,nt,
COC(=O)Cn1c(CN2CCC(Cc3ccccc3)CC2)nc2c1c(=O)n(C)c(=O)n2C,i,i,i,?,i,?,i,
Cc1ccc(NC(=O)CC(=O)c2ccc([N+](=O)[O-])cc2)cc1S(=O)(=O)Nc1cccc(Cl)c1,i,i,?,?,i,14µM,i,PR8 titer=7.5
NNC(=O)CNC(c1ccccc1)c1cc(Br)ccc1NC(=O)c1cccc(Cl)c1 (stereo unspecified),i,i,?,13µM,i,11µM,i,
CCCn1c(=O)c(Cc2ccccc2)c(O)c2ccccc21,i,i,i,i,i,?,i,
CC(C)c1nc(NCc2ccccc2)c(C#N)c2c1CCCC2,i,i,?,?,i,i,nt,
N#C/C(=C\c1cn(CCOc2ccccc2)c2ccccc12)C(=O)NCc1ccco1,i,16,i,?,i,?,i,
COC(=O)CC1COc2ccccc2N1C(=O)/C=C/c1ccccc1 (stereo unspecified),i,i,i,i,i,i,nt,
O=C(COc1ccc2c(c1)CCC2)NCc1ccc(Cl)cc1,i,i,i,i,i,i,nt,
COc1ccc(/C=N/Nc2nc(-c3cccc(S(=O)(=O)N4CCCC4)c3)cs2)cc1OC,i,i,12µM,9.3µM,+,13µM,i,
CCC(CO)NC(=O)c1cc2c(s1)CCC2 (stereo unspecified),i,i,i,nt,i,i,nt,
CCN(CC)c1ccc(NC(=O)CSc2nnc3nc(C)cc(C)n23)cc1,i,i,?,?,i,?,i,
Cc1ccc(S(=O)(=O)N(CC(=O)Nc2ccc(C)cc2C)C(=O)N2CCN(C)CC2)cc1,nt,nt,i,i,nt,nt,nt,
Cc1ccc(NCc2n[nH]c(=S)n2Cc2ccccc2)cc1Cl,i,i,i,i,i,i,nt,
COc1ccc(-c2c(C)nc(N)nc2-c2ccc(OCc3ccc(C)cc3)cc2O)cc1OC,i,i,?,?,i,3.2µM,i,
Cc1cc(C(=O)Nc2nnc(-c3ccccc3)s2)no1,i,i,i,?,i,?,?,
O=c1c2cc(N3CCOCC3)ccc2[nH]c(=S)n1CCN1CCCC1,i,i,?,?,i,i,nt,
COc1ccc(N=C2S/C(=C\c3cc(C)n(C)c3C)C(=O)N2CC(C)C)cc1,i,i,?,?,i,7.08µM,i,
COc1cccc(CNC(=O)C2CCN(S(=O)(=O)N3CCCC3)CC2)c1,i,i,i,i,i,i,nt,
COc1ccc(-c2csc(NC(=O)Cc3ccccc3F)n2)cc1OC,i,i,?,i,i,i,nt,
SMILES,FBPA Giardia inh,CHX counter,Pf growth 96h,Pf growth 48h,Shiga toxin inh,NS1 function inh,NS1 inh valid,others
Cc1ccc(NC(=O)c2cc(-c3cccs3)nc3ccccc23)nc1,i,i,?,?,i,i,nt,
CC(C)OC(=O)c1cc2c(ccn2C)n1CC(=O)N(Cc1ccccc1)c1ccccc1,i,i,?,?,i,11µM,i,
CC(C)CN(C(=O)c1ccc(F)cc1F)c1c(N)n(CC(C)C)c(=O)[nH]c1=O,i,i,i,i,i,i,nt,
COc1cccc(NC(=S)N2CCc3cc(OC)c(OC)cc3C2COc2ccc3c(C)cc(=O)oc3c2)c1 (stereo unspecified),i,i,?,5.2µM,i,8.9µM,i,
Cc1ccc(C(=O)CSc2nnc(CNc3nc(-c4ccccc4)cs3)n2C)cc1,i,i,13µM,?,i,3.2µM,i,
Cn1c(CNC(=O)CNS(=O)(=O)c2ccc(Cl)cc2)cc(=O)n(C)c1=O,i,i,i,i,i,i,nt,
C=CCNC(=O)C1CC(=O)N(c2ccc(OCC(=O)Nc3c(C)cccc3C)cc2)C1 (stereo unspecified),i,i,i,i,i,?,i,
CCOc1cc(-c2c(C#N)c(=O)[nH]c3c2c(C)nn3-c2ccc(F)cc2)ccc1O,?,i,i[5.75 µM],i,i,7.9µM,i,PR8 titer=4
Cc1cc2cc(CNC(=O)c3ccc(S(=O)(=O)N4CCCC4)cc3)ccc2n1C,i,i,9.3µM,?,i,10µM,i,
O=C(CN1C(=O)/C(=C\C=C\c2ccccc2)SC1=S)Nc1ccc(F)cc1,i,i,i,i,i,18µM,i,
O=S(O)O.O=S(O)O.[Co].[NH2-].[NH2-].[NH2-].[NH2-],nt,nt,nt,nt,nt,i,nt,
COCCNC(=O)CCc1ccc(S(=O)(=O)Nc2ccc(C)cc2)cc1,i,i,nt,i,i,16µM,i,
CC(=O)Nc1ccc(SC[C@H](CC(C)C)N2CCN(CC(C)C)CCC2=O)cc1,i,i,?,?,i,i,nt,
O=C(Nc1ccccc1)c1cc(S(=O)(=O)Nc2cccnc2)ccc1Cl,nt,i,i,i,i,i,nt,
COc1cccc(CNC(=O)c2ccncc2)c1,nt,i,i,i,i,i,nt,
CCN1CCN(CCNC(=O)c2ccc(CS(=O)c3ccc(Br)cc3)o2)CC1 (stereo unspecified),nt,i,i,i,i,i,nt,
Cc1ccc(S(=O)(=O)NCCCCC(NC(=O)OC(C)(C)C)C(=O)O)cc1 (stereo unspecified) (tested in a mixture with another compound),i,i,nt,i,i,i,nt,
CCN(CC(=O)NCCCn1ccnc1)S(=O)(=O)c1ccc(C)cc1,i,i,?,i,i,i,nt,
CCC(=NCCc1ccccc1)c1c(O)[nH]c(=O)[nH]c1=O,i,i,?,i,i,i,nt,
N#C/C(=C/c1ccc(N2CCCCC2)o1)C(=O)Nc1ccc2ccccc2c1,i,40,?,?,88,11µM,i,
O=C(Nc1ccc(F)cc1)c1cc(-c2ccccn2)nc2c(Cl)cccc12,i,i,i,i,i,i,nt,
Cc1cc2cc(CNC(=O)c3cccs3)ccc2n1C,i,38,nt,?,56,?,i,
